# PMC5540273 (PLoS ONE, 2017)
# Assays:
# Conditions in all cases: concentration: 1 μM, replicates: in singlicate; n = 1
# ACVR2A = tested on: ACVR2A
# ACVR2B = tested on: ACVR2B
# ACVRL1 = tested on: ACVRL1
# ADCK3 = tested on: T1, ADCK3
# T1 construct: gene CABC1
# ADCK4 = tested on: ADCK4
# AKT1 = tested on: AKT1
# AKT2 = tested on: AKT2
# AKT3 = tested on: AKT3
# ALK = tested on: ALK
# AMPK-alpha1 = tested on: T2, AMPK-alpha1
# T2 construct: gene PRKAA1
# AMPK-alpha2 = tested on: T3, AMPK-alpha2
# T3 construct: gene PRKAA2
# ANKK1 = tested on: ANKK1
# ARK5 = tested on: T4, ARK5
# T4 construct: gene NUAK1
# ASK1 = tested on: T5, ASK1
# T5 construct: gene MAP3K5
# ASK2 = tested on: T6, ASK2
# T6 construct: gene MAP3K6
# AURKA = tested on: AURKA
# AURKB = tested on: AURKB
# AURKC = tested on: AURKC
# AXL = tested on: AXL
# BIKE = tested on: T7, BIKE
# T7 construct: gene BMP2K
# 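Note: KINOMEscan kinase panel screen.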
SMILES,%Inh (ACVR2A) [%],%Inh (ACVR2B) [%],%Inh (ACVRL1) [%],%Inh (ADCK3) [%],%Inh (ADCK4) [%],%Inh (AKT1) [%],%Inh (AKT2) [%],%Inh (AKT3) [%],%Inh (ALK) [%],%Inh (AMPK-alpha1) [%],%Inh (AMPK-alpha2) [%],%Inh (ANKK1) [%],%Inh (ARK5) [%],%Inh (ASK1) [%],%Inh (ASK2) [%],%Inh (AURKA) [%],%Inh (AURKB) [%],%Inh (AURKC) [%],%Inh (AXL) [%],%Inh (BIKE) [%]
O=C(Nc1cccc(-c2nn3ncccc3c2-c2ccnc(Nc3cccc(C(F)(F)F)c3)n2)c1)c1c(F)cccc1F [GSK299495],0,0,0,1,28,0,1,0,22,0,15,0,12,1,3,9,29,56,6,19
CCCCCc1nc2c(N)ncnc2n1CCCCC [SKF-97255],0,0,13,1,0,0,0,0,0,3,11,0,0,0,0,10,37,0,0,0
Fc1ccc(-c2ncn(CCCN3CCOCC3)c2-c2ccccn2)cc1 [SB-211742],0,19,0,3,6,15,4,0,19,10,0,0,0,10,0,0,0,0,6,23
NS(=O)(=O)c1cccc(-c2ccc3nccc(-c4cccc(S(N)(=O)=O)c4)c3c2)c1 [GW867253],0,0,0,0,10,2,0,10,0,0,6,0,0,0,0,19,45,0,0,0
NCC(NC(=O)c1cc(-c2cn[nH]c2)c(-c2ccnc3[nH]ccc23)s1)c1ccccc1.O=C(O)C(F)(F)F.O=C(O)C(F)(F)F (centres unmarked) [GSK1325775],15,0,0,52,58,66,23,83,38,17,24,0,52,11,23,95.6,83,82,45,99.7
CN(C(=O)c1ccc(-c2cc(-c3c[nH]nc3-c3ccccn3)ccn2)cc1)C1CCOCC1 [GW810083],0,2,0,1,24,0,0,0,17,0,0,0,15,44,0,0,0,7,48,20
O=C1Cc2cc(Nc3nc(NCc4cccc(S(=O)(=O)C(F)(F)F)c4)ncc3C(F)(F)F)ccc2N1,0,0,0,0,2,0,1,0,0,2,0,0,22,11,0,1,13,0,2,0
COC(=O)Nc1nc2cc(Oc3ccc(NC(=O)Nc4cc(F)ccc4F)cc3)ccc2[nH]1.Cl [GW701424],0,0,0,7,40,0,4,0,28,0,8,12,0,13,0,0,94.5,50,93.5,3
COc1ccc(CNC(=O)NC2CCN(c3ccnc(Nc4ccc(OC)cc4)n3)C2)cc1 (centres unmarked) [GSK1379727],0,0,0,3,59,0,0,0,28,0,0,0,0,0,0,5,22,56,7,11
COc1ccc(Nc2nccc(N3CCC(NC(=O)Nc4cccc(C(C)=O)c4)C3)n2)cc1 (centres unmarked) [GSK1379731],0,11,0,0,11,0,0,0,15,0,0,0,50,0,0,0,0,40,9,30
